From PubChem BioAssay AID488969 (Vanderbilt High Throughput Screening Facility, 2010)
Whole data set: some 110,000 compounds, median “z-score” near -0.1, cut for the highest 2% near 2. This is one part of a sample in which the highest values are shown more often than they occur. Calls of active or inactive are those of the source.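 Rule for the calls: active = z-score in the third read window above 3 or below -3; inactive = the rest.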

Target: Metabotropic glutamate receptor 8 (Rattus norvegicus) (UniProt P70579)
Sequence (P70579 whole entry, looked up): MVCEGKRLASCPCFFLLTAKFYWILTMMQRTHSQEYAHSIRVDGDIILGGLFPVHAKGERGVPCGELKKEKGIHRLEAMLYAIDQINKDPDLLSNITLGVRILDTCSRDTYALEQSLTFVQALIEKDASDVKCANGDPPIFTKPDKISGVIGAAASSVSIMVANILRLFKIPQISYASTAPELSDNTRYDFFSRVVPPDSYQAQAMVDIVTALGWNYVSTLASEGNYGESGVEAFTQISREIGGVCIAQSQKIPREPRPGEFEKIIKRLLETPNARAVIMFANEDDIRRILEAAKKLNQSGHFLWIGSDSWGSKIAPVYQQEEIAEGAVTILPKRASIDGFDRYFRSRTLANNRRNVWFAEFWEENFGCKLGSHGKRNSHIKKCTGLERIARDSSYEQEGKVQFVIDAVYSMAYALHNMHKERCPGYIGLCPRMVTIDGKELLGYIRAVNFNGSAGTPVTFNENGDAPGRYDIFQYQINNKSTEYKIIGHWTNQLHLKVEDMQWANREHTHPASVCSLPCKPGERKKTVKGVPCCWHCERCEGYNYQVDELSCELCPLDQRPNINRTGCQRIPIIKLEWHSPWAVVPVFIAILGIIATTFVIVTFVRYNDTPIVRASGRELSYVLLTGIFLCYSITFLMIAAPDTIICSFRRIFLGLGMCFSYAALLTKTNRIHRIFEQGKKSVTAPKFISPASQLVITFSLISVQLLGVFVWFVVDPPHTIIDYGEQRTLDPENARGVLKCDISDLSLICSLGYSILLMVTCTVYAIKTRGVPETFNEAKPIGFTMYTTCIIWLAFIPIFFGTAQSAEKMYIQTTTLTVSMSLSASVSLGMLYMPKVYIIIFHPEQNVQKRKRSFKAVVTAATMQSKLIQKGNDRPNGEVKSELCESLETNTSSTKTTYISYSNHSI
Assay: mGluR8 Gi/Go-coupled signaling modulation – cell-based, rat, thallium flux, HTS, primary screen (AID 488969)
Details: HEK293 rat mGluR8, GIRK (G protein-gated inwardly rectifying potassium channel) thallium flux, FluoZin2; at 10 µM; stronger effect = higher value; submaximal glutamate (EC20) added with thallium

SMILES | z-score
Cc1cccc(-c2n[nH]c(=S)n2/N=C/c2ccc(C)s2)c1 | 0.7
N/C(=N\OC(=O)Cc1ccccc1)c1ccc(Br)cc1 | 2.92
COc1ccc(C2CC(=O)C=C(NCCC(C)C)C2)cc1 (stereo not drawn) | 0.226
O=C(C1CCC(=O)N1Cc1ccccc1Cl)N1CCN(c2cccc(Cl)c2)CC1 (stereo not drawn) | -0.174
COc1ccc(-c2noc(-c3ccccc3C(=O)Nc3cccnc3)n2)cc1OC | 0.205
COC(=O)c1ccc(NC(=S)NC(=O)c2c(Cl)cnn2C)cc1 | 10.1 (active)
Cn1cc(C(=O)Nc2cccc(F)c2)cn1 | 0.0603
O=C(NCc1cccnc1)c1cccc(C(F)(F)F)c1 | -0.793
COC(=O)c1cnn2c(C(F)(F)F)cc(-c3ccccc3)nc12 | -0.00832
O=C(CSc1nc(-c2ccco2)cc(C(F)(F)F)n1)N1CCN(c2ccc(Cl)cc2)CC1 | -0.455
CC1CCCN(S(=O)(=O)c2ccc(C(=O)Nc3ccccc3-c3nc4ccccc4[nH]3)cc2)C1 (stereo not drawn) | -0.205
CCOC(=O)c1cnc2c(C)cc(C)cc2c1Nc1ccc(S(=O)(=O)Nc2ncccn2)cc1 | -0.378
O=S(=O)(NCCc1csc(-c2cccnc2)n1)c1ccc(Cl)s1 | 2.22
CC(NC(=O)COc1ccccc1)C1COc2ccccc2O1 (stereo not drawn) | -0.67
O=C(Nc1ccncc1)c1ccc2c(c1)C(=O)N(C1CCCCC1)C2=O | 6.89 (active)
O=C(CC(O)(C(F)(F)F)C(F)(F)F)Nc1ccc(Cl)c(Cl)c1 | 6.91 (active)
O=C(CCc1ccccc1)NNC(=S)NC(=O)c1ccccc1 | 1.13
Cc1ccc(-c2cc(C(=O)Nc3cnn(C(C)C)c3)no2)cc1 | 0.74
C/C(=N\NC(=O)c1csc(C)c1C)c1ccc(Cl)s1 | 3.54 (active)
CCOc1ccc(NS(=O)(=O)c2ccc3c(c2)CCN3C(=O)C2CCC2)cc1 | -0.102
CC(=O)C1=C(c2ccccc2)NC(=S)NC1c1cc(Cl)c(OC(C)C)c(Cl)c1 (stereo not drawn) | 0.616
Cc1nc(C(F)(F)F)nc(Nc2ccc(Br)cc2)c1C#N | -0.188
CCCc1cc(-c2n[nH]c(=S)n2Cc2ccccc2)cs1 | 4.6 (active)

SMILES | z-score
CCc1ccc(S(=O)(=O)Nc2c(C)nn(C)c2C)cc1 | -0.343
CC1CC(C)CN(Cc2nc(N)nc(Nc3ccc4ccccc4c3)n2)C1 (stereo not drawn) | 3.66 (active)
COc1cccc(C(=O)NC(=S)Nc2ccc(N3CCCC3)cc2)c1 | -0.087
CCOCc1c(C(=O)OCC(=O)Nc2ccc(C)c(S(=O)(=O)N(C)C)c2)oc2ccccc12 | 9.51 (active)
Cc1cccc(NC(=S)N2CCC(C(=O)c3ccc(F)cc3)CC2)c1C | 5.76 (active)
O=C1CCCc2sccc2N1 | -0.164
CN(C)c1ccnc(Oc2ccc(C(C)(C)C)cc2)c1C#N | -0.212
COc1ccc2[nH]c(C)c(CCN3C(=O)C4C5C=CC(C5)C4C3=O)c2c1 (stereo not drawn) | -0.454
CCCCn1nc(-c2ccccc2)c2nc3ccccc3nc21 | -0.013
CN1C2C=C3C(C#N)=C(N)C(C#N)(C#N)[C@@H](c4cccs4)C3C1CC2 (stereo partly drawn) | 2.54
Cc1ccc2oc(C(=O)Nc3nnc(C)s3)c(C)c2c1 | -0.9
O/N=C1\CCc2cc(Cl)ccc21 | 0.365
CC1CCN(CCCOc2ccc(OCc3ccccc3)cc2)CC1 | 0.441
CCCCNC(=S)N/N=C1\C(=O)c2cccc3cccc1c23 | 3.16 (active)
CC(C)(C)NC(=O)C(=O)NNC(=O)COc1ccc(Br)cc1 | 1.89
CCn1c(NC(=O)c2ccc(F)cc2)c2ccccc2nc1=O | 0.0383
O=S(=O)(c1ccccc1)n1c(C(O)c2ccccn2)cc2ccccc21 (stereo not drawn) | 0.524
CC(=O)Nc1ccc(S(=O)(=O)NC2(C(F)(F)F)NC(=O)N(C3CCCCC3)C2=O)cc1 (stereo not drawn) | -0.0965
Cc1nnc(NC(=O)CSc2nc(C(C)C)nc3sc(C)c(C)c23)s1 | -0.837
O=C1C=C(c2ccccc2)C(=O)N1Nc1ccccc1 | 0.219
Cc1c(O)nc(SCC(=O)Nc2ccc3c4c(cccc24)CC3)n(-c2ccccc2)c1=O | -0.768
O=C(c1ccc(Cl)cc1)c1cnc2ccccn12 | -0.0464
Cc1sc2ncnc(SCC(=O)NC3CC3)c2c1C | 0.845

SMILES | z-score
Cc1cccc(NC(=O)c2cc(Cl)sc2Cl)c1C | 0.0762
CCOc1ccc2nc(NC(=S)N(C)C)sc2c1 | -0.436
COc1cc(-c2nnc(-c3cccs3)o2)cc(OC)c1OC | 2.27
COc1ccccc1NC(=O)C(Sc1ccccc1)c1ccccc1 (stereo not drawn) | 0.792
CCN=C1SC(C(=O)Nc2cccc(C)c2)CC(=O)N1CC (stereo not drawn) | -0.145
CCc1ccc(-c2ccc(C(=O)C(F)(F)F)[nH]2)cc1 | -0.0177
CCCCNC(=S)NNC(=O)c1csc(CC)c1 | -0.0512
COc1ccc(S(=O)(=O)NC(C(C)C)C(C)C)cc1OC | 0.101
COC(=O)c1ccccc1NC(=O)C1CC(=O)N(c2ccccc2)C1 (stereo not drawn) | -0.0106
Cc1nc(NC(=O)c2ccccc2)sc1-c1csc(NCc2ccco2)n1 | 0.00275
CCOc1ccc(NC(=O)CCNc2c(N3CCCC3)c(=O)c2=O)cc1 | -0.437
CCOc1cc(C)c(Cl)cc1S(=O)(=O)NCc1ccc2c(c1)OCO2 | -0.837
O=C(Nc1ccccc1N1CCOCC1)c1cccs1 | 0.511
CCOC(=O)c1ccc(NC(=S)Nc2ccccc2)cc1 | 1.7
COc1ccc(/C(C)=C2/SC(=S)N(CCC(=O)O)C2=O)cc1 | -0.343
Cc1nc(Nc2ccc(F)cc2)[nH]c(=O)c1CCC(C)C | -0.00139
CCCCn1nnc(NC(=O)COc2ccc(Cl)c(C)c2)n1 | 0.0561
CCCCSc1nnc(-c2cc3c(C(F)(F)F)nn(C)c3s2)n1C | -0.355
CCn1cc(/C=N/NS(=O)(=O)c2ccc(C)cc2)c(C)n1 | -0.045
N#CC1=C(SCC(=O)NCc2ccccc2)NC(=O)CC1c1ccco1 (stereo not drawn) | 1.77
CS(=O)(=O)C1=NSC2=NC(=O)/C(=C\c3cccn3-c3ccc(Cl)cc3)C(=N)N21 | -0.377
O=C(NN=C1c2ccccc2-c2ccccc21)c1ccccc1Br | 5.82 (active)
c1ccc(OCCCN2CCCC2)cc1 | 0.00842

SMILES | z-score
Cc1ccccc1NS(=O)(=O)c1cc(S(C)(=O)=O)ccc1Cl | -0.0663
COc1cc(C(=S)N2CCCC2)ccc1O | 0.115
CCC(C)Cn1c(S(=O)(=O)O)nc2ccccc21 (stereo not drawn) | -0.238
Cc1ccc(N=Nc2c(C)[nH]n(C(N)=S)c2=O)cc1C | -0.217
C/C(=N\NC(=S)NCc1ccccc1)c1ccc2ccccc2c1 | 2.12
CCc1nnc(NC(=O)C2CCCN2S(=O)(=O)c2ccc(F)cc2)s1 (stereo not drawn) | 0.145
C/C(=N\NC(=O)c1cccc(N/N=C(\C)c2ccccc2)c1)c1ccccc1 | -0.529
O=C(CSCCO)Nc1cccc(C(F)(F)F)c1 | 0.657
Nc1nc2ccc(-c3nc4ccccc4o3)cc2s1 | -0.112
O=C(CNC(=O)c1ccccc1)NCC1COc2ccccc2O1 (stereo not drawn) | 0.11
COc1cc(SC#N)ccc1N=Cc1c(C)[nH]n(-c2ccc(C)cc2C)c1=O | -0.204
COc1cccc(N(C(=O)Cn2nnc(-c3ccc(C)o3)n2)C(C(=O)NC(C)(C)C)c2cccs2)c1 (stereo not drawn) | 0.439
S=C(Nc1ccccc1)Nc1nc2ccccc2n1CCOc1ccc(Br)cc1 | 1.24
COc1cc(C=O)c(Br)cc1OCc1ccc(C)cc1 | -0.101
CCCc1cc(C(=O)Nc2sc3c(c2C#N)CCC3)no1 | 2.21
Cc1ccc(-c2cc(C(=O)N3CCCC3)no2)cc1 | -0.457
O=C(Cc1ccc(Cl)cc1)NC(=S)Nc1ccccc1N1CCOCC1 | 0.883
CSc1nc2nccc(-c3ccc(-c4ccccc4)cc3)n2n1 | -0.5
Cc1ccccc1OCc1nnc(SCc2cc(=O)[nH]c3ccccc23)n1-c1ccccc1 | 0.00735
Cc1ccc(Nc2cc(-n3cccn3)ncn2)c(C)c1 | -0.35
Cc1nc(NC(=O)c2ccc(Cl)cc2)sc1-c1csc(Nc2cccc(F)c2)n1 | -0.184
S=c1[nH]nc(-c2ccco2)n1/N=C/c1ccc(Cl)cc1Cl | 6.87 (active)
COc1cc(/C=N/O)c(Br)cc1OCC(=O)Nc1ccccc1C | -0.175

SMILES | z-score
O=C(NC(NNc1ccc([N+](=O)[O-])cc1)(C(F)(F)F)C(F)(F)F)c1ccccc1Cl | -0.392
c1cnc(N2CCSCC2)nc1 | -0.316
COC(=O)c1cc(=O)n(CCc2ccc(OC)c(OC)c2)c(=Nc2ccc(F)c(Cl)c2)s1 | 0.363
CC(=O)c1cnc(Nc2ccccc2)s1 | 0.548
Cc1ccc2cc(CN(Cc3cccs3)Cc3nnnn3CC3CCCO3)c(=O)[nH]c2c1 (stereo not drawn) | -0.0837
CN1CC(=O)N(CC(=O)NCc2ccc3c(c2)OCO3)C1=O | -0.14
CN(C(=O)c1ccccn1)c1nnc(-c2ccncc2)s1 | -0.931
Cc1cc(S(=O)(=O)n2cnc3cc([N+](=O)[O-])ccc32)ccc1Cl | -0.268
CC(=O)Nc1ccc(NC(=O)CSc2nccn2Cc2ccccc2)cc1 | 2.89
S=c1[nH]nc(-c2ccco2)n1/N=C/c1ccc(Cl)cc1 | -0.0483
CCN(CC)CCNC(=O)c1c(C)n(-c2ccccc2)c2cc(Br)c(OC)cc12 | 2.84
CCOc1c2ccc(C(=O)NCCc3ccc(C)cc3)cc2nn1CC | -0.287
c1ccc(-c2csc3ncn4nnnc4c23)cc1 | -0.177
COc1ccc(NC(=O)NC23CC4CC(CC(C4)C2)C3)cc1OC | -0.136
Cc1onc(-c2c(F)cccc2Cl)c1C(=O)N1C=CC(C(F)(F)F)=NCC1 | -0.013
O=C1C2ON(c3ccccc3)C(c3ccncc3)C2C(=O)N1c1ccc(N2CCOCC2)cc1 (stereo not drawn) | -0.522
COc1cc(/C=N/O)cc(Br)c1OCC(=O)NCc1ccccc1 | 0.215
O=C(NCCCN1CCOCC1)c1ccc(CS(=O)(=O)c2ccc(Br)cc2)o1 | -0.0398
Cc1ccc(-c2nc3ccccc3o2)cc1NC(=S)NC(=O)c1cc2ccccc2o1 | 2.35
CC1CCCCN1CCn1c(=S)[nH]c2ncccc2c1=O (stereo not drawn) | 1.22
O=[N+]([O-])c1cccc(C(=Nc2ccc(Cl)cc2)NO)c1 | -0.259
